Common to all, as to conditions: mRNA level, 48 h; actives raise or lower the signal
Read-out in assay [1]: Bcl-2 (BAX) gene, BAX (gene 581)
The assay is described as follows: LTEA_HepaRG_BAX: Life Technologies and Expression Analysis (LTEA) Assay for Bcl-2 (BAX) gene using HepaRG (AID 2283470). A digest of the protocol:
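Differentiated HepaRG cells exposed 48 h in serum-free induction medium, eight half-log concentrations from 100 uM, in duplicate, 0.5% DMSO vehicle. BAX mRNA by TaqMan qRT-PCR, normalised to ACTB, GAPDH and POLR2A.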

Read-out in assay [2]: adenosine kinase (ADK) gene, ADK (gene 132)
The assay is described as follows: LTEA_HepaRG_ADK: Life Technologies and Expression Analysis (LTEA) Assay for adenosine kinase (ADK) gene using HepaRG (AID 2283471). A digest of the protocol: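 ADK expression quantified by qRT-PCR, normalised to three housekeeping genes, after 48 h exposure of HepaRG cells to eight concentrations (top 100 uM, half-log steps, duplicate, 0.5% DMSO). Up- or down-regulation fitted relative to vehicle.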

Read-out in assay [3]: Alpha-fetoprotein (AFP) gene, AFP (gene 174)
The assay is described as follows: LTEA_HepaRG_AFP: Life Technologies and Expression Analysis (LTEA) Assay for Alpha-fetoprotein (AFP) gene using HepaRG (AID 2283472). Put shortly:
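Differentiated human HepaRG cells exposed 48 h in serum-free induction medium, 8-point half-log series from 100 uM in 0.5% DMSO, duplicate. AFP mRNA by qRT-PCR, normalized to ACTB, GAPDH, POLR2A; bidirectional fit vs DMSO.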

Read-out in assay [4]: BCL2L11 (gene 10018)
The assay is described as follows: LTEA_HepaRG_BCL2L11: Life Technologies and Expression Analysis (LTEA) Assay for Bcl-2 (BCL2L11) gene using HepaRG (AID 2283473). A digest of the protocol: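 Differentiated human HepaRG cells were exposed 48 h in serum-free induction medium to eight half-log concentrations up to 100 uM in 0.5% DMSO, in duplicate. BCL2L11 mRNA was quantified by TaqMan qRT-PCR, normalized to ACTB, GAPDH and POLR2A; induction or repression fitted versus DMSO.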

Read-out in assay [5]: Apolipoprotein A-V (APOA5) gene, APOA5 (gene 116519)
The assay is described as follows: LTEA_HepaRG_APOA5: Life Technologies and Expression Analysis (LTEA) Assay for Apolipoprotein A-V (APOA5) gene using HepaRG (AID 2283474). A digest of the protocol: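 Differentiated HepaRG cells in serum-free induction medium, exposed 48 h in duplicate to eight half-log concentrations topping at 100 uM (0.5% DMSO). APOA5 mRNA by Fluidigm TaqMan qRT-PCR, normalized to ACTB, GAPDH and POLR2A; bidirectional fit versus DMSO.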

Read-out in assay [6]: Apoptosis regulator Bcl-2 (Homo sapiens) (UniProt P10415)
The assay is described as follows: LTEA_HepaRG_BCL2: Life Technologies and Expression Analysis (LTEA) Assay for Bcl-2 gene using HepaRG (AID 2283475). A digest of the protocol: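 Differentiated human HepaRG cells in serum-free induction medium exposed 48 h, in duplicate, to 8-point half-log series from 100 uM in 0.5% DMSO. BCL2 mRNA by qRT-PCR (TaqMan/Fluidigm), normalized to ACTB, GAPDH, POLR2A; bidirectional fit against DMSO.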

Read-out in assay [7]: Bcl-2 (BID) gene, BID (gene 637)
The assay is described as follows: LTEA_HepaRG_BID: Life Technologies and Expression Analysis (LTEA) Assay for Bcl-2 (BID) gene using HepaRG (AID 2283476). A digest of the protocol: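 Gene expression by qRT-PCR in HepaRG cells after 48 h exposure, duplicate wells, eight half-log concentrations topping at 100 uM in 0.5% DMSO. Normalized to ACTB, GAPDH, POLR2A; bidirectional fitting relative to DMSO.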

Read-out in assay [8]: Caspase-3 (Homo sapiens) (UniProt P42574)
The assay is described as follows: LTEA_HepaRG_CASP3: Life Technologies and Expression Analysis (LTEA) Assay for cysteine-aspartic acid protease (CASP3) using HepaRG (AID 2283477). Put shortly: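 Differentiated HepaRG cells, plated 48 h, were treated in duplicate in serum-free induction medium for 48 h with eight half-log concentrations up to 100 uM in 0.5% DMSO. CASP3 mRNA measured by qRT-PCR, normalized to ACTB, GAPDH, POLR2A.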

Read-out in assay [9]: Cytochrome P450 (CYP24A1), CYP24A1 (gene 1591)
The assay is described as follows: LTEA_HepaRG_CYP24A1: Life Technologies and Expression Analysis (LTEA) Assay for Cytochrome P450 (CYP24A1) using HepaRG (AID 2283478). A digest of the protocol: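 HepaRG cells plated 48 h, then exposed in duplicate in serum-free induction medium for 48 h to 8-point half-log series from 100 uM in 0.5% DMSO. CYP24A1 mRNA by Fluidigm qRT-PCR, normalized to ACTB, GAPDH, POLR2A; bidirectional fit versus DMSO.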

Read-out in assay [10]: cysteine-aspartic acid protease (CASP8), CASP8 (gene 841)
The assay is described as follows: LTEA_HepaRG_CASP8: Life Technologies and Expression Analysis (LTEA) Assay for cysteine-aspartic acid protease (CASP8) using HepaRG (AID 2283480). Put shortly: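 Differentiated HepaRG cells in serum-free induction medium, 48 h exposure, eight-point half-log series from 100 uM in 0.5% DMSO, duplicates. CASP8 mRNA by qRT-PCR, normalized to ACTB, GAPDH, POLR2A; bidirectional fit versus DMSO.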

Read-out in assay [11]: Cytochrome P450 (CYP2B6), CYP2B6 (gene 1555)
The assay is described as follows: LTEA_HepaRG_CYP2B6: Life Technologies and Expression Analysis (LTEA) Assay for Cytochrome P450 (CYP2B6) using HepaRG (AID 2283481). A digest of the protocol:
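Differentiated human HepaRG cells in serum-free induction medium, dosed in duplicate for 48 h over 8 half-log concentrations topping at 100 uM (0.5% DMSO). CYP2B6 mRNA measured by TaqMan qRT-PCR, normalized to ACTB, GAPDH, POLR2A; bidirectional fit versus DMSO.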

Read-out in assay [12]: Cytochrome P450 2C19 (Homo sapiens) (UniProt P33261)
The assay is described as follows: LTEA_HepaRG_CYP2C19: Life Technologies and Expression Analysis (LTEA) Assay for CYP2C19 using HepaRG (AID 2283482). A digest of the protocol: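 Differentiated HepaRG cells in serum-free induction medium exposed 48 h in duplicate, 8 concentrations from 100 uM by half-log steps in 0.5% DMSO. CYP2C19 mRNA measured by TaqMan qRT-PCR, normalized to ACTB, GAPDH, POLR2A. Bidirectional fit versus DMSO.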

Read-out in assay [13]: CYP2C9 (gene 1559)
The assay is described as follows: LTEA_HepaRG_CYP2C9: Life Technologies and Expression Analysis (LTEA) Assay for CYP2C9 using HepaRG (AID 2283484). Put shortly: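 Differentiated human HepaRG cells in serum-free induction medium were exposed 48 h to chemicals in 8-point half-log series from 100 uM (0.5% DMSO), in duplicate. CYP2C9 mRNA was measured by qRT-PCR, normalized to ACTB/GAPDH/POLR2A, with bidirectional fitting versus DMSO.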

Read-out in assay [14]: CYP2E1 (gene 1571)
The assay is described as follows: LTEA_HepaRG_CYP2E1: Life Technologies and Expression Analysis (LTEA) Assay for CYP2E1 using HepaRG (AID 2283485). Put shortly:
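HepaRG cells, plated 48 h, then exposed 48 h in serum-free induction medium to eight half-log concentrations from 100 uM in 0.5% DMSO, duplicate. CYP2E1 mRNA by qRT-PCR, normalized to ACTB/GAPDH/POLR2A; bidirectional fit versus DMSO.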

Read-out in assay [15]: Cytochrome P450 3A4 (Homo sapiens) (UniProt P08684)
The assay is described as follows: LTEA_HepaRG_CYP3A4: Life Technologies and Expression Analysis (LTEA) Assay for CYP3A4 using HepaRG (AID 2283487). A digest of the protocol: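 Differentiated HepaRG cells, plated 48 h, then dosed 48 h in serum-free induction medium with 0.5% DMSO, 8 half-log concentrations up to 100 uM, duplicate. CYP3A4 mRNA by qRT-PCR, normalized to ACTB/GAPDH/POLR2A; bidirectional fit versus DMSO.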

Read-out in assay [16]: DNA damage-inducible transcript 3 (DDIT3), DDIT3 (gene 1649)
The assay is described as follows: LTEA_HepaRG_DDIT3: Life Technologies and Expression Analysis (LTEA) Assay for DNA damage-inducible transcript 3 (DDIT3) using HepaRG (AID 2283488). Put shortly: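 HepaRG cells, 48 h after plating, exposed 48 h in serum-free induction medium to 8 half-log concentrations up to 100 uM in 0.5% DMSO, in duplicate. DDIT3 mRNA measured by TaqMan qRT-PCR, normalized to ACTB, GAPDH and POLR2A. Fitted bidirectionally against DMSO.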

Read-out in assay [17]: Pro-epidermal growth factor (Homo sapiens) (UniProt P01133)
The assay is described as follows: LTEA_HepaRG_EGF: Life Technologies and Expression Analysis (LTEA) Assay for Epidermal growth factor (EGF) using HepaRG (AID 2283489). Put shortly: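 HepaRG cells (~100,000/well, 48 h pre-culture) exposed in duplicate for 48 h in serum-free induction medium to 8 half-log concentrations up to 100 uM in 0.5% DMSO. EGF mRNA by qRT-PCR, normalized to ACTB/GAPDH/POLR2A; bidirectional fit versus DMSO.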

Read-out in assay [18]: CYP4A11 (gene 1579)
The assay is described as follows: LTEA_HepaRG_CYP4A11: Life Technologies and Expression Analysis (LTEA) Assay for CYP4A11 using HepaRG (AID 2283486). A digest of the protocol: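 Differentiated HepaRG cells, 48 h after plating, exposed in duplicate for 48 h to 8 half-log concentrations up to 100 uM in 0.5% DMSO in serum-free induction medium. CYP4A11 mRNA measured by TaqMan qRT-PCR, normalized to ACTB, GAPDH and POLR2A.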

Read-out in assay [19]: CYP2C8 (gene 1558)
The assay is described as follows: LTEA_HepaRG_CYP2C8: Life Technologies and Expression Analysis (LTEA) Assay for CYP2C8 using HepaRG (AID 2283483). Put shortly: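 Differentiated HepaRG cells in serum-free induction medium exposed 48 h in duplicate to 8 half-log concentrations from 100 uM in 0.5% DMSO. CYP2C8 mRNA by qRT-PCR normalized to ACTB, GAPDH, POLR2A; bidirectional fit versus DMSO.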

The AC50 is the concentration giving half of the maximal activity seen.

The structures appear in SMILES notation. Active and inactive are the calls of the source. Rule for the calls: active = hit-call score of the fitted dose curve at least 0.9, where 1 is the maximum; inactive = score below 0.9.

Chain of Cytochrome P450 3A4 (Homo sapiens) (P08684 whole entry, looked up): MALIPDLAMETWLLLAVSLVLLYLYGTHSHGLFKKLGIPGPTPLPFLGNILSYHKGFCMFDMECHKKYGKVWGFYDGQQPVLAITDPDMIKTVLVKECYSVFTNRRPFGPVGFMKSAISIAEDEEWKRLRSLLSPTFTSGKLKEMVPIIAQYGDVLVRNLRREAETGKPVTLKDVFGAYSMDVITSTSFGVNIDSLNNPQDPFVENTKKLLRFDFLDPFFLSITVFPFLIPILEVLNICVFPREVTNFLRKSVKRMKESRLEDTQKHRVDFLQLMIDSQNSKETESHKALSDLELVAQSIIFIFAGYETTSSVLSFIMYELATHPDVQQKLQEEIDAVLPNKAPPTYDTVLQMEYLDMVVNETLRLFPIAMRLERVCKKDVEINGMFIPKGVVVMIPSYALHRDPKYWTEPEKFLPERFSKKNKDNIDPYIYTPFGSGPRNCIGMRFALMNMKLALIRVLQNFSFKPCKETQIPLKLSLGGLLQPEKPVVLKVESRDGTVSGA
Chain of Cytochrome P450 2C19 (Homo sapiens) (P33261 whole entry, looked up): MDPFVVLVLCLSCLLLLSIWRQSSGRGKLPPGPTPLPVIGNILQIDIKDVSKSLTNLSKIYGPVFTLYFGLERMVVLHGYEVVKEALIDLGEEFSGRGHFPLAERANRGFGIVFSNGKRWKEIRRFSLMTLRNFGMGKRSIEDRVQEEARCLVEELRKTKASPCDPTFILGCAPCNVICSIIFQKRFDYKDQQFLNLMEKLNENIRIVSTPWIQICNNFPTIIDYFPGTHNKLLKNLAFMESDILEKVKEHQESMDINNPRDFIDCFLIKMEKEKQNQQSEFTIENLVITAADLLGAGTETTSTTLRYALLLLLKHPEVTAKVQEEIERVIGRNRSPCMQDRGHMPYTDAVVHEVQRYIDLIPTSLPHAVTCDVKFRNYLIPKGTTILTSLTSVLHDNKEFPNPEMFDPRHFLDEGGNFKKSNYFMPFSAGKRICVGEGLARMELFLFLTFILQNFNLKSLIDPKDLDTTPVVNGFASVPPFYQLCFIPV
Chain of Caspase-3 (Homo sapiens) (P42574 whole entry, looked up): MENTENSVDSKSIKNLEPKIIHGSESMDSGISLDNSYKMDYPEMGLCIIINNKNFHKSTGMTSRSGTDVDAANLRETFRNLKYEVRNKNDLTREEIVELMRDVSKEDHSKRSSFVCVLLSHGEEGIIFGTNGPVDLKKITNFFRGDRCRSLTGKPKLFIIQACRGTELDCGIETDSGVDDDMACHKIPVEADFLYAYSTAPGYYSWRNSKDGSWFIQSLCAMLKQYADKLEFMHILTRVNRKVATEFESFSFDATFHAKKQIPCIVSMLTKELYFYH
Chain of Apoptosis regulator Bcl-2 (Homo sapiens) (P10415 whole entry, looked up): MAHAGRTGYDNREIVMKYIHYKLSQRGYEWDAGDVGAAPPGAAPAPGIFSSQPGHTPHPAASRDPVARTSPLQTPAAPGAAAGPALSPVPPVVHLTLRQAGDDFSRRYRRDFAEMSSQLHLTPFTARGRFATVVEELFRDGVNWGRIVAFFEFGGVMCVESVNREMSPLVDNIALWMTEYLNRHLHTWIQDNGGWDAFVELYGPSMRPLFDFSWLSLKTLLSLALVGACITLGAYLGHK

Take `COP(=S)(OC)SCn1nnc2ccccc2c1=O`: the compound was called inactive in [1], in assay [2], in assay [3], in [4], in assay [5] and in assay [6]. Moreover, the call in assay [7], in assay [8], in [9], in [10], in [13] and in assay [14] was inactive. The compound was classed as inactive in assay [16] and in [17]. Besides, the half-maximal activity concentration (AC50) was 6.27 µM (active) in assay [11], 40.9 µM (active) in assay [12] and 25 µM (active) in assay [15].

For `CCN(CC)c1nc(C)cc(OP(=S)(OC)OC)n1`, the result in [1], in assay [2], in [3], in assay [4], in assay [5] and in assay [6] was inactive. For the same compound, the result in assay [7], in [8], in assay [9], in assay [10], in assay [13] and in assay [18] was inactive. Further, the result in [16] and in assay [17] was inactive. For the same compound, the AC50 in [11] is 2.79 µM (active); in assay [12], 12.1 µM (active); in assay [14], 37.4 µM (active); in [15], 10.9 µM (active).

As to `COC(=O)NS(=O)(=O)c1ccc(N)cc1`, the outcome in [1], in [2], in [3], in assay [4], in assay [5] and in assay [6] was inactive. In addition, the result in [7], in [8], in [9], in assay [10], in assay [11] and in assay [12] was inactive. For the same compound, the compound was classed as inactive in [19], in assay [13], in assay [14], in assay [15], in assay [16] and in [17].

As to `CCNC(=O)NC(=O)C(C#N)=NOC`, the call in assay [1], in [2], in assay [4], in [5], in assay [6] and in assay [8] was inactive. The compound was called inactive in assay [9], in [10], in assay [12], in assay [19], in [13] and in assay [15]. The AC50 in assay [3] was 75.6 µM (active); in [7], 0.234 µM (active); in assay [11], 3.37 µM (active); in [14], 50 µM (active); in assay [16] it was 11.6 µM (active).

On to `CCOc1nc(F)cc2nc(S(=O)(=O)Nc3c(Cl)cccc3Cl)nn12`, for which the outcome in [1], in [4], in assay [5], in assay [6], in assay [7] and in assay [8] was inactive. The compound was called inactive in [9], in assay [10], in assay [12], in assay [13], in assay [18] and in [16]. Further, the result in assay [17] was inactive. For the same compound, the AC50 in assay [2] was 41.3 µM (active); in assay [3], 25.3 µM (active); in assay [11], 13.2 µM (active); in assay [14], 20.3 µM (active); in [15] it was 1.85 µM (active).

(Values after PubChem BioAssay (EPA / NIEHS).)
